Assay results published in PubChem BioAssay AID2654 (Johns Hopkins Ion Channel Center, 2010).
Results with a measured potency or affinity are listed apart. Calls of active or inactive are those of the source.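 The calls were made as follows: active = increase of the KCNQ2 potassium channel current at -35 mV by at least one tested dose; inactive = no tested dose increases that current.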

Each molecule was assayed against Potassium voltage-gated channel subfamily KQT member 2 (Rattus norvegicus) (UniProt O88943) (assay: potentiation of rat KCNQ2 current – cell-based, retigabine-insensitive compounds, dose response (AID 2654)). Conditions: KCNQ2-CHO cells, automated patch clamp current potentiation; at 30 µM (top of the series).
Chain of Potassium voltage-gated channel subfamily KQT member 2 (Rattus norvegicus) (O88943 whole entry, looked up): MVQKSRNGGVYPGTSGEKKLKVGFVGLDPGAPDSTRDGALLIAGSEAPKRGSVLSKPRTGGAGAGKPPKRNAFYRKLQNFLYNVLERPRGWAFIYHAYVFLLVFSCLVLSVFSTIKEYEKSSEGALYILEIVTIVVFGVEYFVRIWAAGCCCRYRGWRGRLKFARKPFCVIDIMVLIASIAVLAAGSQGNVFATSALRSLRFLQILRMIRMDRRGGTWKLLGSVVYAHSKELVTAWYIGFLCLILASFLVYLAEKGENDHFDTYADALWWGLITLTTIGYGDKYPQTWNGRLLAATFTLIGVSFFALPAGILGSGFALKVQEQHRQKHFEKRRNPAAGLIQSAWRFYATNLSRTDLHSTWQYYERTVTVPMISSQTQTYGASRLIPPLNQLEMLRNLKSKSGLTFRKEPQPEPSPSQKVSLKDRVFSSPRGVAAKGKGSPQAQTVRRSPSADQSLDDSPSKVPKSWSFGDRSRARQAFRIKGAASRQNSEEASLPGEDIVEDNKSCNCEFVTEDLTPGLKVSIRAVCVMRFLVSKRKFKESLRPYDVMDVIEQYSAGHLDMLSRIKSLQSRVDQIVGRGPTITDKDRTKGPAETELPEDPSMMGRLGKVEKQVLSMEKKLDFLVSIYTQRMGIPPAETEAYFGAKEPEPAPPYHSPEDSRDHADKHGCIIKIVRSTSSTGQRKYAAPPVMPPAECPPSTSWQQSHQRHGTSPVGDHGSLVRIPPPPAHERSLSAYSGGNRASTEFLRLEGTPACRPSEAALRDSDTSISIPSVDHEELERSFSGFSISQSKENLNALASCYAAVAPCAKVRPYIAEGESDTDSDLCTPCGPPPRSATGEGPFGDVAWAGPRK

| SMILES | potentiation |
| --- | --- |
| COc1cccc(NC(=S)Nc2cccnc2)c1 | 17.9 (inactive) |
| O=C(NCC(F)(F)F)Nc1cccnc1 | -1.35 (inactive) |
| S=C(Nc1cccnc1)NC1CCCC1 | -2.86 (inactive) |
| S=C(Nc1cccnc1)NC1CCCc2ccccc21 (configuration not stated) | 4.07 (inactive) |
| Fc1ccc(NC(=S)Nc2cccnc2)c(F)c1 | -38.9 (inactive) |
| COc1cc(NC(=S)Nc2cccnc2)cc(OC)c1 | 4.44 (inactive) |
| Cc1ccc(CNC(=S)Nc2cccnc2)cc1 | -2.47 (inactive) |
| Cc1ccc(NC(=S)Nc2cccnc2)cc1 | 12.9 (inactive) |
| O=C(Nc1cccc(Cl)c1)N(CC1CC1)c1cccnc1 | -18.1 (inactive) |
| S=C(NCc1ccccc1)Nc1cccnc1 | -6.69 (inactive) |
| Cc1ccc(NC(=O)Nc2cccnc2)c(C)c1 | 36.1 (inactive) |
| Cc1ccc(Cl)cc1NC(=S)Nc1cccnc1 | 8.95 (inactive) |
| O=C(Nc1cccc(F)c1)Nc1nccs1 | 17.7 (inactive) |
| Cc1ccnc(NC(=O)Nc2cccc(F)c2)c1 | -0.24 (inactive) |
| S=C(Nc1cccnc1)NC1CCCCCCC1 | 7.28 (inactive) |
| Cc1nc(F)ccc1NC(=O)Nc1cccc(F)c1 | 13.9 (inactive) |
| CC(CCc1ccccc1)NC(=S)Nc1cccnc1 (configuration not stated) | -10.2 (inactive) |
| O=C(Nc1cccnc1)N(CC1CC1)c1ccccc1 | -0.98 (inactive) |
| O=C(Nc1cccnc1)Nc1ccc(Br)cc1Cl | 0.99 (inactive) |
| Fc1ccc(NC(=S)Nc2cccnc2)c(F)c1F | 6.35 (inactive) |
| Fc1ccc(NC(=S)Nc2cccnc2)cc1 | 25.8 (inactive) |
| O=C(Nc1cccnc1)Nc1cc(Cl)cc(Cl)c1 | 1.48 (inactive) |
| COc1ccc(NC(=O)Nc2cccnc2)c(OC)c1 | -1.24 (inactive) |
| Cc1ccc(C)c(NC(=O)Nc2cccnc2)c1 | 4.05 (inactive) |
| O=C(Nc1cccnc1)Nc1ccc(F)cc1F | 14.1 (inactive) |
| O=C(Nc1cccnc1)Nc1ccc2c(c1)OCCO2 | 23.4 (inactive) |
| Cc1c(Cl)cccc1NC(=O)Nc1cccnc1 | 102 |
